We go through 24 compounds from PubChem BioAssay (NCATS).

Test [1] addresses Cytochrome P450 3A4 (Homo sapiens) (UniProt P08684). In words: qHTS Assay for Activators of Cytochrome P450 3A4 (AID 885). Note: nearly all actives have a fitted effect of over 65% in size. Note: potency is the fitted concentration of half-maximal effect. The procedure, abridged:
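Human CYP3A4 dealkylates Luciferin-PPXE to luciferin, which luciferase detection converts to light. Substrate was at its KM (25uM), buffer 200mM KPO4, reaction 60 min at RT.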

For test [2], the target named is alpha-glucosidase (Oryza sativa, rice) (UniProt Q653V4). In words: Counterscreen for Glucocerebrosidase Inhibitors: qHTS Assay for Rice alpha-Glucosidase at pH 5.0 (AID 997).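 Note: 0% = full activity with enzyme and -100% = basal without enzyme.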 The procedure, abridged:
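Endpoint fluorogenic assay at pH 5.0: compounds (0.7 nM to 77 uM) titrated against 4 nM rice enzyme and 400 uM 4-MU-alpha-glucoside for 20 min at room temperature; NaOH/glycine stop, read ex 365/em 440 nm, Hill-fitted AC50.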
In general terms: The purpose of a counterscreen is to sort out artefacts and off-target activity.

For test [3], the target named is Cytochrome P450 2D6 (Homo sapiens) (UniProt P10635). Put plainly: qHTS Assay for Inhibitors and Substrates of Cytochrome P450 2D6 (AID 891). Note: nearly all actives have a fitted effect of over 60% in size. Note: potency is the fitted concentration of half-maximal effect. The procedure, abridged:
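Luminescent read-out of luciferin formed by 5 nM human CYP2D6 demethylating 30 uM Luciferin-ME EGE (Km level) over 60 min at room temperature after NADPH regeneration addition. Data normalized to full inhibition by 1.43 uM quinidine.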

The nature of test [4]: qHTS assay for small molecule antagonists of peroxisome proliferator-activated receptor delta signaling (AID 588535; active = well fitted inhibition curve with a large enough effect in the signal ratio, with a control signal flat, not every such curve was filed as active; the % refers to the signal ratio;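 for max response: cells co-treated with a PPAR-delta agonist as stimulator during compound exposure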). The settings on record: HEK293T PPARd-UAS-bla, beta-lactamase FRET ratio, 18 h; 460 nm channel. The procedure, abridged:
(§1)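 Inhibition of PPAR-delta response element-driven beta-lactamase expression is measured in HEK293T cells exposed to a compound titration series for 18 hrs at 37 C. Half-maximal inhibition comes from Hill equation fitting.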
In general terms: In qHTS, concentration-response curves come from the screen itself.

In test [5] the target is Peroxisome proliferator-activated receptor delta (Homo sapiens) (UniProt Q03181). The description is as above. The gist of the method:
as §1

Test [6] concerns the target Peroxisome proliferator-activated receptor gamma (Homo sapiens) (UniProt P37231). Put plainly: qHTS assay for small molecule antagonists of peroxisome proliferator-activated receptor gamma signaling (AID 588537; active = well fitted inhibition curve with a large enough effect in the signal ratio, with a control signal flat, not every such curve was filed as active; the % refers to the signal ratio; note: potency is the fitted concentration of half-maximal effect). The procedure, abridged: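 Compounds are tested as concentration series for inhibition of rosiglitazone-driven (50 nM) reporter expression in GeneBLAzer PPAR-gamma-UAS-bla HEK293 cells. After 16 h at 37 C, CCF4 substrate is added for 2 h at room temperature and blue/green fluorescence is measured.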

For test [7], the target named is Thyroid hormone receptor beta (Homo sapiens) (UniProt P10828). In words: qHTS assay for small molecule antagonists of thyroid hormone receptor beta signaling (AID 588547; active = well fitted inhibition curve with a large enough effect in the signal ratio, with a control signal flat, not every such curve was filed as active; the % refers to the signal ratio;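 note: cells stimulated with 0.4 nM T3 agonist during compound exposure; series mostly up to about 77 µM; % is set by controls: 0 for no effect and ±100 for the full control effect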). The settings on record: TR-UAS-bla HEK293, beta-lactamase ratio, antagonist mode, 18 h. The gist of the method:
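TR-UAS-bla GripTite HEK293 cells in 2% charcoal/dextran FBS medium were preincubated 4 h at 37 C, given compound (0.59 nM to 92 uM) plus 0.4 nM T3 (final) for 18 h, then CCF4 for 2 h at RT; Hill fit gave IC50.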

A short description of test [8]: Cell Viability - LYMP2-013 (AID 970).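 Note: series mostly up to about 92 µM; cells exposed to compound for 24 h at 37 °C; 0% = DMSO only and full inhibition = tetraoctylammonium bromide control; nearly all actives have a fitted effect of over 55% in size.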 The gist of the method:
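Cytotoxicity is scored as a concentration-dependent drop in intracellular ATP in human lymphoblastoid cells after 24 hr compound exposure at 37 C. ATP is quantified by luciferase luminescence, and AC50 values come from Hill-equation modeling.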

Test [9] concerns the target Bile acid receptor (Homo sapiens) (UniProt Q96RI1). Put plainly: qHTS assay for small molecule antagonists of farnesoid X receptor signaling (AID 588526; calls by dose curve; note: % is set by controls: 0 for no effect and ±100 for the full control effect). The procedure, abridged:
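Concentration-response titrations were fitted to the Hill equation for half-maximal inhibition and maximal response, with data normalised to 50 uM chenodeoxycholic acid and DMSO control wells. Cells: FXR-UAS-bla HEK293T, dialyzed FBS.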

For test [10], the target named is Glucocorticoid receptor (Homo sapiens) (UniProt P04150). Put plainly: qHTS assay for small molecule agonists of glucocorticoid receptor signaling (AID 588532; active = well fitted curve in the direction sought with a large enough effect in the signal ratio, with a control signal flat; the % refers to the signal ratio;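 note: 100% = dexamethasone at 0.1 µM and 0% = DMSO only wells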). The following applies: HeLa MMTV-bla, beta-lactamase ratio, agonist, 18 h; stronger effect = higher value; percent of dexamethasone control, DMSO zero. The gist of the method:
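Titration series, up to 92 uM, applied to GRE-bla HeLa cells for 18 h at 37 C. Detection by CCF4 FRET substrate after 2 h at RT.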

Test [11] can be described thus: qHTS Assay for Identification of Small Molecule Agonists for Thrombopoietin (TPO) Signaling Pathway (AID 917). Note: % is set by controls: 0 for no effect and ±100 for the full control effect. The procedure, abridged: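 Ba/F3 (mouse) + hTPO receptor + GpIIb-promoter luciferase; IL-3 withdrawn overnight; compound + 26 pM TPO (EC50), 24 hrs, 37 C, 5% CO2; Steadylite luminescence, 10 min RT.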
Test [12] has as its target Cytochrome P450 2C9 (Homo sapiens) (UniProt P11712). In words: qHTS Assay for Inhibitors and Substrates of Cytochrome P450 2C9 (AID 883). Note: nearly all actives have a fitted effect of over 60% in size. Note: potency is the fitted concentration of half-maximal effect. The gist of the method:
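A luminogenic readout tracked human CYP2C9 (10nM) converting deoxyluciferin (100uM, at KM) in 25mM KPO4 during 60 min at 37C with regenerated NADPH. Values normalized to 57uM sulphaphenazole as complete inhibition.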

Test [13] has as its target Cytochrome P450 2C19 (Homo sapiens) (UniProt P33261). In words: qHTS Assay for Inhibitors and Substrates of Cytochrome P450 2C19 (AID 899). Note: nearly all actives have a fitted effect of over 60% in size. Note: potency is the fitted concentration of half-maximal effect. The gist of the method:
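NADPH-dependent conversion of Luciferin-H EGE (10uM, at KM) by 5nM enzyme in 50mM KPO4, 60 min at 37C following 10 min compound preincubation. Stopped with luciferin detection buffer; luminescence read after 20 min.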

Test [14] can be described thus: qHTS Assay for Identification of Small Molecule Antagonists for Thrombopoietin (TPO) Signaling Pathway (AID 918). Note: potency is the fitted concentration of half-maximal effect; nearly all actives have a fitted effect of over 60% in size. The settings on record: TPO-dependent cell signaling reporter, antagonist mode. The gist of the method: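 Inhibitors of TPO signaling are sought by stimulating IL-3-starved murine Ba/F3 cells (human TPO receptor, Glycoprotein IIb-driven luciferase) with TPO at its EC50 of 26 pM alongside compound. After 24 hrs at 37 C, reporter luminescence is measured.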

Test [15] can be described thus: qHTS Assay for Identification of Small Molecule Antagonists for NFkB Signaling Pathway (AID 895; active = well fitted inhibition curve with a large enough effect in the signal ratio, with a control signal flat, not every such curve was filed as active; the % refers to the signal ratio; note: % is set by controls: 0 for no effect and ±100 for the full control effect). The procedure, abridged:
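NFkB-bla ME-180 cervical carcinoma cells with beta-lactamase reporter under NFkB response element; compounds added, then TNF alpha at 10 pM final (EC50), 5 h at 37 C. LiveBLAzer substrate 2 h, room temperature; emission 460/530 nm at 405 nm excitation.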

Test [16] can be described thus: Cell Viability - LYMP1-003 - Assay at 40 hr (AID 964). The gist of the method:
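Luminescent ATP signal (CellTiter-Glo) served as the viability read-out after 40 hr compound treatment of human lymphoblastoid LYMP1-003 cells at 37 C. Decreases in ATP were fitted with the Hill equation to give AC50.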

Test [17] can be described thus: Cell Viability - LYMP2-024 (AID 988). Note: nearly all actives have a fitted effect of over 60% in size. Note: potency is the fitted concentration of half-maximal effect. The procedure, abridged: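 qHTS cytotoxicity, human lymphoblastoid line, complete medium; 24 h cpd treatment, 37 C; CellTiter-Glo ATP luminescence readout; tetraoctylammonium bromide positive control; AC50 via Hill fit.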
Test [18] has as its target Retinoic acid receptor RXR-alpha (Homo sapiens) (UniProt P19793). Put plainly: qHTS assay for small molecule agonists of retinoid X receptor alpha signaling (AID 588544; calls by dose curve; note: potency is the fitted concentration of half-maximal effect;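 for activation: 0% = DMSO basal wells and 100% = reference agonist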).
Test [19] is described as follows: qHTS assay to identify small molecules that stimulate interleukin-8 (IL-8) secretion (AID 651758; active = well fitted activation curve with a large enough effect in the signal ratio; the % refers to the signal ratio; note: potency is the fitted concentration of half-maximal effect; for activation: 0% is about no effect). The gist of the method: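 Quantitative HTS in THP-1 monocytic cells at 2000 cells per well, with 16 hrs compound incubation at 37 C. IL-8 in the medium was then quantified by HTRF immunoassay, read after 1-3 hrs at room temperature.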
Test [20] is described as follows: qHTS assay for small molecule activators of the nuclear factor-kappa B (NF-kB) signaling pathway (AID 651749; active = well fitted activation curve with a large enough effect in the signal ratio; the % refers to the signal ratio; note: series mostly up to about 77 µM; % of control where 0% means no effect). The following applies: NF-kB-bla ME-180 cells, beta-lactamase FRET ratio, 16 h; stronger effect = higher value. The gist of the method:
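Human ME-180 cervical cells with an NF-kB-bla construct; compounds added via 23 nL pin transfer, DMSO as vehicle; incubation 16 hr. Reporter activity measured by FRET disruption.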

The structures appear in SMILES notation. Where “and” joins values, the source holds several entries; their conditions need not be identical. Equal values may be shown once. Records with an inconclusive call do not appear. Calls of active or inactive are those of the source. Unless noted, calls come from the whole dose curve; as a rule, active = well fitted curve in the direction sought with a large enough effect; inconclusive = small, poorly fitted or top-dose-only effect, or another doubt; inactive = no such curve, though single readings can be large; an effect the other way counts as inactive or inconclusive.

Chain of Glucocorticoid receptor (Homo sapiens) (P04150 whole entry, looked up): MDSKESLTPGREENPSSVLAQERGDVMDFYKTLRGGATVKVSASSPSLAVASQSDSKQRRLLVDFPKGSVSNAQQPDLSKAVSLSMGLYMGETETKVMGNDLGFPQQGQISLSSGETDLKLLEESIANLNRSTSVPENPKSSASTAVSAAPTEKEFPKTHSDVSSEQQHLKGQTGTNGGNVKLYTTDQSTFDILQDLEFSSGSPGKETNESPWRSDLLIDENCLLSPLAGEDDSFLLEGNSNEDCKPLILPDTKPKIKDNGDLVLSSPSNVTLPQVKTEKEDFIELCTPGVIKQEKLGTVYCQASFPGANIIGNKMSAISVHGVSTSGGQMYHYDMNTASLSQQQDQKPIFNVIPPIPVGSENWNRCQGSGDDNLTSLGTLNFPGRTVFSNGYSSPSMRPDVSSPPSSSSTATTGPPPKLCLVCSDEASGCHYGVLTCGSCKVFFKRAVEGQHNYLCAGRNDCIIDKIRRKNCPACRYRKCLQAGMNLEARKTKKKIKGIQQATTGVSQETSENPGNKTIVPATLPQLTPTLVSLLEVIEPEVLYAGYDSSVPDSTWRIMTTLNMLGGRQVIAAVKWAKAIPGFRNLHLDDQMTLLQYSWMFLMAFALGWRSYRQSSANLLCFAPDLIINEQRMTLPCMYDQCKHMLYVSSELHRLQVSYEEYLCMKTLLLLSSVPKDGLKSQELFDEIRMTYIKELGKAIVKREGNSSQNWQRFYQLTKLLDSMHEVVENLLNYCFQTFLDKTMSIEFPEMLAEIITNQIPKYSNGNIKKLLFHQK
Chain of Cytochrome P450 2C9 (Homo sapiens) (P11712 whole entry, looked up): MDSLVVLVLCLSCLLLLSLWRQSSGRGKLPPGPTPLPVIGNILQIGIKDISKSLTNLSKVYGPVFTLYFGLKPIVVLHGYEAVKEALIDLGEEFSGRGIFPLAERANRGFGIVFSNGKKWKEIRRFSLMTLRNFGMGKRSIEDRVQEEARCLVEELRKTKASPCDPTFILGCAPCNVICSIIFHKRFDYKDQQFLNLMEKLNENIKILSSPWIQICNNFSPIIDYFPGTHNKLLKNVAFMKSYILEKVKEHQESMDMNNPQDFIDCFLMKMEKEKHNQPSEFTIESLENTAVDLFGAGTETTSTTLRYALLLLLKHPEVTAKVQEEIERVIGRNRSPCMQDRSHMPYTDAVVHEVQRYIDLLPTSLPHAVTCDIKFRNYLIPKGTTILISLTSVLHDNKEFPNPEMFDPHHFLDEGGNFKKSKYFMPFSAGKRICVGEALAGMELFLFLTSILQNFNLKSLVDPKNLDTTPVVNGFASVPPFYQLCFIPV
Chain of Cytochrome P450 3A4 (Homo sapiens) (P08684 whole entry, looked up): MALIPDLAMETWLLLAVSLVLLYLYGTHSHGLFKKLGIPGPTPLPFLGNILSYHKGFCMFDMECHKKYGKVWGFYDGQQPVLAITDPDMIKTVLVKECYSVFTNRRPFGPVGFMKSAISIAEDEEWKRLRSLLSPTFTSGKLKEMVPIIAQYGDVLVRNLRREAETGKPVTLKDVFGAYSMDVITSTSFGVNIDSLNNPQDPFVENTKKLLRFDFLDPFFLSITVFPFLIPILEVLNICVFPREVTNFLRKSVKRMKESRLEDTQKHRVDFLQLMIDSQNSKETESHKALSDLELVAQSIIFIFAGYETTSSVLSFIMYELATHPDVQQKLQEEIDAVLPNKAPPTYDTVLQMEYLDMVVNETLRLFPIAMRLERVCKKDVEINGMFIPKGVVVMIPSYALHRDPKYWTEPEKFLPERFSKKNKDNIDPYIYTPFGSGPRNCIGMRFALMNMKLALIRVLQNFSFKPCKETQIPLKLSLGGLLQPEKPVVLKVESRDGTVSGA
Chain of Peroxisome proliferator-activated receptor gamma (Homo sapiens) (P37231 whole entry, looked up): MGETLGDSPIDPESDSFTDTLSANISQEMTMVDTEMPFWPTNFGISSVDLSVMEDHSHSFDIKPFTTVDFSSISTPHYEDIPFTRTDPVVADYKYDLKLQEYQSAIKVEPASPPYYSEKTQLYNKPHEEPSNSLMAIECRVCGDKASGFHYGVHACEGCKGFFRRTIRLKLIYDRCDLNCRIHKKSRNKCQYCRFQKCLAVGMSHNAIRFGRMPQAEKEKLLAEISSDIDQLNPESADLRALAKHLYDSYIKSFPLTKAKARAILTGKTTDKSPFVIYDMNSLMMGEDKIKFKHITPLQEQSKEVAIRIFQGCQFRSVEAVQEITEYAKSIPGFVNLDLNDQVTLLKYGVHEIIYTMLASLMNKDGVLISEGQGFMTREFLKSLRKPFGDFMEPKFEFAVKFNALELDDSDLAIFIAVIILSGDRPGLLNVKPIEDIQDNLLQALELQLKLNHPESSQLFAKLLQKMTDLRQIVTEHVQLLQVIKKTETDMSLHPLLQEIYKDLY
Chain of Cytochrome P450 2D6 (Homo sapiens) (P10635 whole entry, looked up): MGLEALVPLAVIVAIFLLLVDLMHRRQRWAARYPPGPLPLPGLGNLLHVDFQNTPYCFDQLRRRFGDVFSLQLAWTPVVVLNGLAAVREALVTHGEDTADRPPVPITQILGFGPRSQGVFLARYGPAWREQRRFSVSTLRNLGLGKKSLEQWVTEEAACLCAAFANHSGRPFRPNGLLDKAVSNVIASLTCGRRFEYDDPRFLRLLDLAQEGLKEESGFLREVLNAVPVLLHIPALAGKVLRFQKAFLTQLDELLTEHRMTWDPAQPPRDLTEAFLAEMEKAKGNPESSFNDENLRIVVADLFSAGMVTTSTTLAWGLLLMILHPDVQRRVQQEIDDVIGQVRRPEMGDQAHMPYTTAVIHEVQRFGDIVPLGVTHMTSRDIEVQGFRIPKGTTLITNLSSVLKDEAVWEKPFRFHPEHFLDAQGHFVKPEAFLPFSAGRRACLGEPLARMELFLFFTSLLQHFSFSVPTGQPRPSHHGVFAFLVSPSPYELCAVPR
Chain of Cytochrome P450 2C19 (Homo sapiens) (P33261 whole entry, looked up): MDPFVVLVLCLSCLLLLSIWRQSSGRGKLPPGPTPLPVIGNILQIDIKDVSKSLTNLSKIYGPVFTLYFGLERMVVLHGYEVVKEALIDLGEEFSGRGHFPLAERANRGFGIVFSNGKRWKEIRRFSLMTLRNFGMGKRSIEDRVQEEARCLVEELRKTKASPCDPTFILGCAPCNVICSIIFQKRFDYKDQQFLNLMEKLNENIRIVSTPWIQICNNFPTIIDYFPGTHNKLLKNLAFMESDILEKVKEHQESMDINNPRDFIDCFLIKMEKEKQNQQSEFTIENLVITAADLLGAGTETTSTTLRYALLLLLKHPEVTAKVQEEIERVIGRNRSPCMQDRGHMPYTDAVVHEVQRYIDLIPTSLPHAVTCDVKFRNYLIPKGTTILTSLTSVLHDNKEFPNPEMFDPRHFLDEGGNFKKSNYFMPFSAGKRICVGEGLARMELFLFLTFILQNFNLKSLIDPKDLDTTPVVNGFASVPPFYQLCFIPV
Chain of Peroxisome proliferator-activated receptor delta (Homo sapiens) (Q03181 whole entry, looked up): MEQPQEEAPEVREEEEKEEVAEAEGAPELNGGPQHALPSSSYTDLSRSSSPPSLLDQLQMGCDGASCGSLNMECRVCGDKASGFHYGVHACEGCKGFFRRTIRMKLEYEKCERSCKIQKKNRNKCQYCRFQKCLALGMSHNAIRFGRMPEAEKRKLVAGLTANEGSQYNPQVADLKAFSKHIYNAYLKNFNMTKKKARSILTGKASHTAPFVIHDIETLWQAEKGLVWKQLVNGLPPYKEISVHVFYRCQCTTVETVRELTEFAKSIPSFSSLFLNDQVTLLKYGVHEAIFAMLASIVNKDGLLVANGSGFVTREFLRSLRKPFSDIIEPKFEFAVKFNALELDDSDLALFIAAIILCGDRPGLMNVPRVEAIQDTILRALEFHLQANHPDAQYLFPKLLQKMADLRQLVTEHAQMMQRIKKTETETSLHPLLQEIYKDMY
Chain of Thyroid hormone receptor beta (Homo sapiens) (P10828 whole entry, looked up): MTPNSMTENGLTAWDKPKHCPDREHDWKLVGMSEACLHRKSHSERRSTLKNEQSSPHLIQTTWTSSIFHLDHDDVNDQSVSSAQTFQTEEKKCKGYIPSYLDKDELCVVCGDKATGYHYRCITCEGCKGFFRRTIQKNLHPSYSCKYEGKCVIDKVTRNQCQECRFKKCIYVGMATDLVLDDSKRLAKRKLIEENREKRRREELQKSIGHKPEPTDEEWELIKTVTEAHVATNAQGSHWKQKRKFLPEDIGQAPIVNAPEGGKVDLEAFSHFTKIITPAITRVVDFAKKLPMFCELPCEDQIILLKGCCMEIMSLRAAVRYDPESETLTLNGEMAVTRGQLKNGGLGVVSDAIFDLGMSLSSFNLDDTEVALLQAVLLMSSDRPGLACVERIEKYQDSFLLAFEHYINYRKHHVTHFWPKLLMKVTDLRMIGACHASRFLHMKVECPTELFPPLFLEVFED
Chain of Retinoic acid receptor RXR-alpha (Homo sapiens) (P19793 whole entry, looked up): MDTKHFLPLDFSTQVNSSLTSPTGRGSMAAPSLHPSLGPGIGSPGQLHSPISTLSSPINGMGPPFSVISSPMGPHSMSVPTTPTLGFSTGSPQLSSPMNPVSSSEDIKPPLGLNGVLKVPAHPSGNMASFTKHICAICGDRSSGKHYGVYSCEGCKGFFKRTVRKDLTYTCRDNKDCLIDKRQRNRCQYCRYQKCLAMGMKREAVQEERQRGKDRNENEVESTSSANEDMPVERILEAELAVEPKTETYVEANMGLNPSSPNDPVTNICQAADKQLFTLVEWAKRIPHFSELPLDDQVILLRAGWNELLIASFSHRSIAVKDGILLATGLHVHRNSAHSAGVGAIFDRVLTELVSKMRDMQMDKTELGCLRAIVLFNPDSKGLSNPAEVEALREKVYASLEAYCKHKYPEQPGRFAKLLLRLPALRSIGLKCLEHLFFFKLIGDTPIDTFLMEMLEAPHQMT

Regarding `COc1cccc(Nc2ncc3ncc(=O)n(C4CC4)c3n2)c1`, in test [1], the Potency result was “inactive”.

With `C[C@@H](CN1CCC(Cc2ccccc2)CC1)[C@H](O)c1ccc(O)cc1`, in [1], the Potency is 10 µM (active).

`CN1CCN(c2ncc3nc(-c4cccs4)c(=O)n(C[C@H]4CCCO4)c3n2)CC1`: in test [1], the Potency entry was “inactive”.

Consider `COC(=O)[C@](C)(N)Cc1ccc(O)cc1`, for which the Potency result in test [2] is “inactive”.

Consider `O[C@H](CN1CCN(c2cccc(Cl)c2)CC1)C(c1ccccc1)c1ccccc1`, for which the Potency in test [1] was 7.94 µM (active). Moreover, in test [2], the Potency entry is “inactive”.

Take `Oc1c([C@H](Nc2ccccn2)c2ccccc2)ccc2cccnc12`: in [3], the Potency was 316 nM (active).

On to `CCCC(=O)OC(=O)CCC`, for which the max response in test [4] is 16.1% and 21.1%. Further, in test [5], the compound was classed as inactive. Also, the Potency entry in test [6] is “inactive”. In test [7], the activity change % (negative = inhibition) was 18.6% (inactive) and 0.261% (inactive).

`CC(C)C[C@H]1C(=O)N2CCC[C@@H]2[C@]2(O)O[C@](NC(=O)[C@H]3C=C4c5cccc6[nH]c(Br)c(c56)C[C@H]4N(C)C3)(C(C)C)C(=O)N12`: the Potency result in test [1] and in test [2] was “inactive” throughout.

Consider `COc1ccc(C(=O)Nc2ccccc2)cc1[N+](=O)[O-]`, for which the Potency result in [1], in test [8], in test [9] and in test [6] was “inactive” in each case. The activation in test [10] was -1.05% (inactive).

Regarding `COc1ccccc1OC[C@H](O)CN1CCN(CC(=O)Nc2c(C)cccc2C)CC1`, the call in [11] was inactive. The Potency entry in test [2] is “inactive”.

On to `N[C@H](CS(=O)O)C(=O)O`, for which the Potency entry in [12], in test [3] and in test [13] was “inactive” in each case.

On to `O=C(O)C(=Cc1ccc(-c2ccccc2)cc1)C(=O)O`, for which the Potency result in [12], in [3] and in test [13] was “inactive” throughout.

For the compound `CC(C)(C)[C@@]1(O)CCN2C[C@@H]3c4ccccc4CCc4cccc(c43)[C@@H]2C1`, the Potency is 1.58 µM (active) in test [12]; 79.4 nM (active) and 501 nM (active) in test [3]; 12.6 µM (active) in test [14].

As for `Oc1c(Cl)cc(C(c2cc(Cl)c(O)c(Cl)c2)C(c2cc(Cl)c(O)c(Cl)c2)c2cc(Cl)c(O)c(Cl)c2)cc1Cl`, the Potency in [13] was 2.51 µM (active).

In the case of `COC(=O)[C@H]1[C@H]2C[C@H]3c4[nH]c5ccccc5c4CCN3C[C@@H]2CC[C@@H]1O`, the Potency result in [2] was “inactive”.

With `CO/N=C(\C(=O)N[C@@H]1C(=O)N2C(C(=O)O)=C(CSc3nc(=O)c(O)nn3C)CS[C@@H]12)c1csc(N)n1`, the Potency result in test [15] and in [2] was “inactive” each time. In addition, the compound was classed as inactive in test [11].

Consider `CN[C@@H](CC(C)C)C(=O)N[C@@H]1C(=O)N[C@H](CC(N)=O)C(=O)N[C@H]2C(=O)N[C@H]3C(=O)N[C@H](C(=O)N[C@H](C(=O)O)c4cc(O)cc(O)c4-c4cc3ccc4O)[C@H](O)c3ccc(c(Cl)c3)Oc3cc2cc(c3O[C@@H]2O[C@@H](CO)[C@@H](O)[C@@H](O)[C@H]2O[C@H]2C[C@](C)(N)[C@H](O)[C@H](C)O2)Oc2ccc(cc2Cl)[C@@H]1O`, for which the result in test [11] was inactive. Besides, the Potency result in [2] is “inactive”.

On to `CCCCCCCCOc1ccc(C(=O)O)cc1`, for which the Potency entry in [16], in test [8], in test [17] and in [9] was “inactive” each time. For the same compound, in test [10], the activation is -4.25% (inactive). Further, the Potency was 39.8 µM (active) in test [18] and 66.8 µM (active) in test [19]. For the same compound, the activity change % (negative = inhibition) in test [7] is 10% (inactive).

Regarding `CC(=O)c1ccc(Cl)c(Cl)c1Cl`, the Potency entry in test [16], in [8] and in test [17] was “inactive” throughout.

Take `CCC(Cl)CC(Cl)C(Cl)C(Cl)C(Cl)C(C)Cl` (configuration not stated): the Potency entry in test [16], in test [8], in test [18] and in [19] was “inactive” in each case. In test [4], the max response is -12%. For the same compound, in [5], the compound was classed as inactive. Further, in [7], the activity change % (negative = inhibition) is -1.45% (inactive). For the same compound, the activation in test [20] was 0.226% (inactive).

In the case of `Oc1ccc(O)c2c(O)cccc12`, the Potency entry in [16] and in [18] was “inactive” in each case. Also, the Potency was 50.1 µM (active) in [17] and 75 µM (active) in test [19]. Further, the activation in test [10] is -3.75% (inactive).

In the case of `c1ccc2c(c1)ccc1ccccc12`, the Potency result in [9] and in [6] was “inactive” each time. Besides, the max response in [4] was -5.89%. Also, in test [5], the outcome was inactive. The activity change % (negative = inhibition) in test [7] is 0.286% (inactive).

Consider `CN(C)c1ccc(C(=N)c2ccc(N(C)C)cc2)cc1`, for which the Potency entry in test [1] is “inactive”. Moreover, the Potency was 39.8 µM (active) in test [17], 14.1 µM (active) in [6] and 66.8 µM (active) in test [19].

In the case of `O=c1[nH]ncc2ccccc12`, the results for the activation in [10] and in [20] were -0.672% (inactive) and 0.114% (inactive), respectively. For the same compound, the Potency entry in test [18] was “inactive”.
